Data on 108 compounds can be found in PubChem BioAssay AID623911 (Vanderbilt High Throughput Screening Facility, 2012).

About 770 (37%) of roughly 2,100 compounds were called active. Some of the results follow. A number with no mark means an inactive call.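 Rule for the calls: active = by-eye trace score of 1 for enhancers or -1 for inhibitors, so actives lie on both sides (some results past the limit were not filed as active); inactive = score 0, or 3 fluorescent, or 4 baseline rise.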

G protein-activated inward rectifier potassium channel 2 (Homo sapiens) + G protein-activated inward rectifier potassium channel 1 (Homo sapiens), sequence (P48051 whole entry, looked up): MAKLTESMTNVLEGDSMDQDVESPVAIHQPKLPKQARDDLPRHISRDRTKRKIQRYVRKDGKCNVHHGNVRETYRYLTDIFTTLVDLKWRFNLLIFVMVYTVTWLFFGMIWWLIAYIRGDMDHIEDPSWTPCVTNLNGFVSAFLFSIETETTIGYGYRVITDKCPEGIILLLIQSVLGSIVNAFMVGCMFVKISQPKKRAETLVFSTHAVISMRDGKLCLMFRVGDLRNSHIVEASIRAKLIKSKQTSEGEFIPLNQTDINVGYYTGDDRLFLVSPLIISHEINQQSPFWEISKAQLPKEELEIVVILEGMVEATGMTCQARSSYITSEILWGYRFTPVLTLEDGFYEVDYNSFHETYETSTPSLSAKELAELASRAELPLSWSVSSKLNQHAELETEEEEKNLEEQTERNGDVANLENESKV
G protein-activated inward rectifier potassium channel 2 (Homo sapiens) + G protein-activated inward rectifier potassium channel 1 (Homo sapiens), sequence (P48549 whole entry, looked up): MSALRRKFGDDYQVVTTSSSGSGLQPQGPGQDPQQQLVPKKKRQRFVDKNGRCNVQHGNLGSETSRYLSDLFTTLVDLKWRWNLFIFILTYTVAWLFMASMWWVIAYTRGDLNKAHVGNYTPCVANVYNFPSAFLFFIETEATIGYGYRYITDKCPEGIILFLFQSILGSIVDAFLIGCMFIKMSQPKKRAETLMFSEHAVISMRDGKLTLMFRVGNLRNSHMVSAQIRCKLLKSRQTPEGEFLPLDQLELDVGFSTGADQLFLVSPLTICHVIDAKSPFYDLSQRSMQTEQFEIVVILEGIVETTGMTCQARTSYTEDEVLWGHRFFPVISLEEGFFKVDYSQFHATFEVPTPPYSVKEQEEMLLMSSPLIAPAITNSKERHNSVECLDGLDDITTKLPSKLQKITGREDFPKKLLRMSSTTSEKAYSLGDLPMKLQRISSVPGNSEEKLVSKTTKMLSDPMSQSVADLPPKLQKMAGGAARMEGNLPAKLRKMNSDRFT

This test has as its target G protein-activated inward rectifier potassium channel 2 (Homo sapiens) + G protein-activated inward rectifier potassium channel 1 (Homo sapiens) (UniProt P48051+P48549). In words: GIRK1/2 thallium flux modulators, retest, confirmation, cell-based, HEK293 rmGlu8/hGIRK1/2, FluoZin-2 (AID 623911). The note with it: HEK293 rmGlu8/hGIRK1/2, thallium flux FluoZin-2; actives lie on both sides; glutamate co-added at its EC20 level.
As to `CCCCCCn1c(=O)[nH]c2nc3cc(N)ccc3nc2c1=O`, the manual score was 3.

Regarding `CCOC(=O)C1=C(CC)Nc2ccccc2N=C1NC(=O)Nc1ccc(Cl)c(Cl)c1`, the manual score is 1 (active).

Turning to `Cc1ccc(C)c(NC(=S)NNC(=O)c2csc(C(C)C)c2)c1`, the manual score was 1 (active).

As to `COC(=O)c1sccc1NC(=O)CSc1ccccc1NS(=O)(=O)c1cc(Cl)ccc1Cl`, the manual score is 0.

With `O=C1CC(N2CCN(c3nc4ccccc4s3)CC2)C(=O)N1c1ccc(F)cc1` (stereo not drawn), the manual score was 0.

`CC(Sc1nnnn1C)C(=O)Nc1ccc(Oc2ccccc2)cc1` (stereo not drawn): the manual score is 1 (active).

On to `CCNC(=S)N/N=C1\C(=O)c2cccc3cccc1c23`, for which the manual score is 1 (active).

In the case of `COc1ccc(CN(C)CC(=O)NC(=O)NCc2ccccc2)cc1OC`, the manual score is 0.

For the compound `S=C(Nc1ccccc1)Nc1cc(Cl)ccc1Oc1ccccc1`, the manual score was 0.

On to `O=C(CSc1nc(-c2ccc(F)cc2)cs1)N1CCOCC1`, for which the manual score was 0.

Take `COc1cccc(CNCCNC(=O)c2ccco2)c1OC`: the manual score is 0.

For the compound `Cc1sccc1C1C(C#N)=C(N)SC(N)=C1C#N`, the manual score is 0.

`Cc1cc(C)c(-n2c(C)cc(/C=C3/NC(=O)NC3=O)c2C)c(C)c1`: the manual score was -1 (active).

For `Cc1ccc(NC(=O)COC(=O)/C=C/c2ccco2)cc1S(=O)(=O)N(C)C`, the manual score was 1 (active).

Consider `O=C(Cc1csc(Nc2nc(=S)[nH]c3ccccc23)n1)NCc1cccc(Cl)c1`, for which the manual score is 1 (active).

In the case of `CC(C)CNC(=S)NC(=O)c1ccc([N+](=O)[O-])cc1`, the manual score was 1 (active).

Take `C/C(N)=C(/C#N)C(=O)CSc1nc2cc(Cl)ccc2c(=O)n1-c1ccc(C)cc1`: the manual score is 0.

With `CCOC(=O)c1cc2n(c1N)-c1ccccc1C2=O`, the manual score was 3.

In the case of `CCc1ccc(NCc2cc3c(C)nn(-c4ccccc4)c3[nH]c2=O)cc1`, the manual score was 0.

In the case of `CC(C)C1Cc2c(sc3[nH]c(=S)n(Cc4ccccc4)c(=O)c23)CO1` (stereo not drawn), the manual score was 1 (active).

As for `O=C(c1oc(=O)c2ccccc2c1-c1ccccc1)N1CCN(C2CCCCC2)CC1`, the manual score is -1 (active).

Take `C/C(=N\NC(=S)NCCc1ccccc1)c1cccs1`: the manual score was 3.

Turning to `Cc1ccc(NC2=NC(=S)N(CC#N)C23CCCCC3)cc1`, the manual score is 0.

Take `CCOc1ccc(OCCSc2nc3ccccc3[nH]2)cc1`: the manual score was 1 (active).

For the compound `S=c1nc(-c2ccc(Br)cc2)oc2c1CCCC2`, the manual score was 1 (active).

As for `Cc1cc(C)c2nc(SC(C)C(=O)NCC(=O)Nc3ccc(F)c(F)c3F)cc(C)c2c1` (stereo not drawn), the manual score was 0.

As to `CCOC(=O)c1c(NC(=O)C2C3C=CC(C3)C2C(=O)O)sc2c1CCC(CC)C2` (stereo not drawn), the manual score is 0.

`Cc1ccc(-c2n[nH]c(=S)n2/N=C/c2cccs2)cc1`: the manual score is 0.5.

In the case of `O=C(NC(=S)N(CCCCO)C1CCCCC1)c1sc2ccccc2c1Cl`, the manual score was 1 (active).

Turning to `COc1ccc(-c2nnc(Nc3nc4c(OC)cccc4s3)o2)cc1`, the manual score was 1 (active).

For `Fc1cccc2sc(Nc3nc4cc5c(cc4s3)OCO5)nc12`, the manual score was 0.

For the compound `Cc1ccccc1-c1nc(CN2CCC(C(=O)NCc3ccco3)CC2)c(C)o1`, the manual score is -1 (active).

`COc1cc(NC(=O)c2ccc(C)cc2)c(OC)cc1NC(=O)CN1CCCCC1`: the manual score is 0.

Take `CCOC(=O)c1cccc(-n2c(C)cc(C=O)c2C)c1`: the manual score was 0.

Take `CCN(CC)C(=O)COc1ccc2oc(C)c(C(=O)OC)c2c1`: the manual score is 0.

Take `CCOC(=O)c1sc2ncnc(NCc3ccco3)c2c1C`: the manual score was 1 (active).

Take `COC(=O)c1ccc2c(=O)n(C3CCCCC3)c(SCC#N)nc2c1`: the manual score was 0.

In the case of `O=C(NC(=S)Nc1ccc(Cl)cn1)c1cccs1`, the manual score was 0.5.

As for `COc1cccc(NC(=O)Cn2cc(C#N)c3ccccc32)c1`, the manual score is 1 (active).

`CCCN(CCC)CCCNC(=O)c1cc2c(=O)n(C)c3ccccc3c2n1C`: the manual score was -1 (active).

As to `Cc1ccc2cccc(Oc3nnnn3-c3ccccc3)c2n1`, the manual score is -1 (active).

Take `CCOC(=O)C1=C(C)Nc2nnnn2C1c1ccccc1Cl` (stereo not drawn): the manual score is -1 (active).

As for `CCC1=NN(C(=O)c2cccc(Br)c2)C(O)(c2ccc(Br)cc2)C1` (stereo not drawn), the manual score is 0.

Regarding `CCc1cc2cc(C)ccc2nc1SCC(=O)N1CCN(C(=O)c2ccco2)CC1`, the manual score is 0.

Take `Cc1ccccc1Cn1cc(NC(=O)c2nc3ncccn3n2)cn1`: the manual score is 0.

As for `CCCSc1nc(C)nc2c1c(=O)n(C)c(=O)n2C`, the manual score was 0.

`COC(=O)[C@H](Cc1ccccc1)NC(=O)NCCC1=CCCCC1`: the manual score is 1 (active).

As for `CC(=O)c1c(N2CCCC2)[nH]c(-c2ccccc2)nc1=S`, the manual score is 1 (active).

For `CCn1c(=S)[nH]c2nc3c(cc2c1=O)CCCC3`, the manual score is 1 (active).

Take `C/C(=N\NC(=S)Nc1cccc(C)c1)c1cccc(N)c1`: the manual score is 0.

Regarding `O=C(CNC(=S)NC(=O)c1cccs1)c1ccccc1`, the manual score is 1 (active).

Take `CCC(C)c1ccc(NC(=S)Nc2ccc(OC)c(OC)c2)cc1` (stereo not drawn): the manual score is 1 (active).

Turning to `CCCCOC(=S)NC(=O)c1sc2ccccc2c1Cl`, the manual score was 1 (active).

Consider `CCOc1ccccc1N1CCN(S(=O)(=O)c2cccs2)CC1`, for which the manual score is 0.

For the compound `COc1cc2cnncc2cc1OC`, the manual score is 0.

Consider `COC(=O)Cn1c(CN2CCc3ccccc3C2)nc2c1c(=O)n(C)c(=O)n2C`, for which the manual score was 0.

`C=C(C)C1CC=C(C)/C(=N/NC(=S)Nc2ccccc2)C1` (stereo not drawn): the manual score was 0.

Regarding `O=C(Nc1nc(=O)c2ccccc2s1)c1ccc(Cl)cc1`, the manual score is 1 (active).

Consider `O=C(CCc1ccccc1)NNC(=S)NC(=O)c1ccc(Cl)cc1`, for which the manual score is 1 (active).

On to `O=S(=O)(c1ccc(Cl)c(F)c1)N1CCC(c2nc(-c3ccncc3)no2)CC1`, for which the manual score was 1 (active).

On to `CN(C1CCCCC1)S(=O)(=O)c1ccc(NC(=S)NC(=O)c2cccs2)cc1`, for which the manual score is 0.

As to `Cc1ccc(/C(O)=C2\C(=O)C(=O)N(c3cc(C)on3)C2c2cccc(Br)c2)cc1` (stereo not drawn), the manual score was 0.

In the case of `CCN(CC(=O)c1c(N)n(C)c(=O)n(C)c1=O)c1cccc2ccccc12`, the manual score is 0.

Consider `C=CCN(CC=C)C(=S)NC(=O)c1ccc(-c2ccccc2)cc1`, for which the manual score was 1 (active).

As to `Cc1ccc2cccc(S(=O)(=O)N3CCN(c4ccccc4F)CC3)c2n1`, the manual score was -1 (active).

In the case of `CCCN(CCC)CCCOC(=O)c1ccc(Cl)cc1Cl`, the manual score is -1 (active).

Take `O=c1c2ccc(Cl)cc2nc(-c2cccc(C(F)(F)F)c2)n1O`: the manual score was 1 (active).

As to `C=C(C)CNC(=S)N/N=C1\CCCCc2ccccc21`, the manual score is 0.

As to `O=S(=O)(Nc1cc(Cl)ccc1N1CCCCC1)c1cccs1`, the manual score was -1 (active).

Regarding `N#C/C(=C/C=C/c1ccccc1)C(=O)Nc1ccccc1`, the manual score was 0.

As to `C=CCOc1ccc(/C(O)=C2/C(=O)C(=O)N(CCCN3CCOCC3)C2c2ccccc2)cc1` (stereo not drawn), the manual score was 0.

For the compound `O=[n+]1c2c(n([O-])c3cc(F)c(N4CCCC4)cc31)CCCC2`, the manual score is 3.

As for `Clc1cccc(CSc2nnc(-c3ccccn3)n2Cc2ccco2)c1`, the manual score is 0.

For the compound `CCc1nc(SCc2ccc(F)cc2)[nH]c(=O)c1C#N`, the manual score was 3.

Regarding `CC(=O)c1ccc(OC(=O)N(c2ccccc2)c2ccccc2)cc1`, the manual score was 0.

As to `O=C(CSCc1ccc(Br)cc1)N=Nc1c(O)[nH]c2ccccc12`, the manual score is 0.

`CN(C)S(=O)(=O)c1cc(NC(=O)COC(=O)c2ccc3c(c2)OCO3)ccc1Cl`: the manual score was 0.5.

`FC(F)(F)c1cccc(N2CCN(C(=S)NC3CCCCC3)CC2)c1`: the manual score was 0.

Turning to `O=C(NN=C1c2ccccc2-c2ccccc21)c1ccccc1Br`, the manual score is 0.

On to `O=C(Nc1nc(-c2ccccc2)c(-c2ccccc2)o1)c1ccc(F)cc1`, for which the manual score was 1 (active).

Consider `Cc1ccc(S(=O)(=O)CC(=O)Nc2ccc(S(=O)(=O)Nc3onc(C)c3C)cc2)cc1`, for which the manual score is -0.5.

On to `O=c1oc(-c2ccc(Br)o2)nc2ccccc12`, for which the manual score is 0.

`Cc1cccc(C(=O)NNC(=O)C(=O)NC(C)(C)C)c1`: the manual score was 1 (active).

Consider `Cc1cc(NC(=O)c2ccccc2Oc2ccccc2)no1`, for which the manual score is 0.

Consider `S=c1[nH]ccn1-c1cccc(Cl)c1`, for which the manual score is 0.

On to `O=C(CNC(=S)NC(=O)c1ccco1)c1ccccc1`, for which the manual score was 1 (active).

As for `C=C(C)C1CC=C(C)/C(=N/NC(=O)COc2ccc(C)cc2)C1` (stereo not drawn), the manual score is 0.

As to `CC1CCN(c2ccc(NC(=S)NC(=O)c3ccco3)cc2)CC1`, the manual score was 0.

On to `O=C(COc1ccc2ccccc2c1CN1CCOCC1)N1CCc2ccccc21`, for which the manual score is -1 (active).

On to `O=C(CCCc1nc(-c2ccc(Cl)cc2)no1)Nc1cccnc1`, for which the manual score was 0.

In the case of `CCC1CCCN1Cn1cnc2c([nH]c3ccc(OC)cc32)c1=O` (stereo not drawn), the manual score is 0.

As for `O=C(/C=C/c1cccs1)NC(=S)NNC(=O)Cc1cccs1`, the manual score was 0.

On to `Cn1nc(C(F)(F)F)c2cc(NC(=O)OCc3ccc(F)cc3)sc21`, for which the manual score was 0.

With `COc1ccc(C(=O)Nc2ccc(Oc3ncnc4sc(-c5ccccc5)cc34)cc2)cc1OC`, the manual score was 0.

For the compound `COc1ccc(OCC(=O)NNC(=O)C(=O)Nc2ccc(C)cc2)cc1`, the manual score was 1 (active).

`Cc1ccc(C(=O)Nc2nc(-c3ccccc3)c(-c3ccccc3)o2)cc1`: the manual score is 1 (active).

On to `CCOc1cc(C2NN=C(c3ccc(C)cc3)S2)ccc1O` (stereo not drawn), for which the manual score was 0.5.

For `O=C1CN(C(=O)CSc2nc3ccccc3c(=O)n2Cc2ccc(F)cc2)c2ccccc2N1`, the manual score was 0.5.

Turning to `Cc1ccc(-c2csc3ncnc(N4CCN(C(=O)c5ccccc5)CC4)c23)cc1`, the manual score is -1 (active).

`COc1cc(/C=C(/C#N)c2ccc(F)cc2)ccc1OCc1ccc(C(=O)O)o1`: the manual score was 0.

For `O=C(Nc1ccc2oc(-c3ccncc3)nc2c1)c1c(F)c(F)c(F)c(F)c1F`, the manual score is 0.

In the case of `Cc1ccccc1/C=c1\s/c(=C\C(=O)C(C)(C)C)[nH]c1=O`, the manual score was 0.

With `O=C(CSc1nc2ccccc2c(=O)n1CC1CCCO1)N1CCN(c2ccccc2)CC1` (stereo not drawn), the manual score was 0.

`CCOC(=O)c1cnn2c1[nH]c(=O)c1ccccc12`: the manual score was 1 (active).

For `O=C(CCc1nc(-c2ccccc2F)no1)NCCN1CCN(Cc2ccccc2)CC1`, the manual score was 0.

Take `CCOC(=O)c1ccccc1NC(=O)CSc1nnc(COc2ccccc2)n1CC`: the manual score is -0.5.

On to `CCn1c(-c2cc(-c3cccc(OC)c3)nc3ccccc23)n[nH]c1=S`, for which the manual score was 0.

In the case of `O=C(NC(=S)Nc1nc2c(s1)CCCC2)c1ccc(C(=O)c2ccccc2)cc1`, the manual score was 0.
